# Screening results as filed in PubChem BioAssay.
# SARS 3CLpro inh – SARS-CoV 3CLpro protease inhibition. P0C6X7. recombinant SARS-CoV 3CLpro, quenched FRET peptide cleavage. inhibition, % at 6 µM. 0.14% of 290,000 active; in the data active means inhibition above about 12%
# FBA Mtb inh – inhibitors of M. tuberculosis fructose-bisphosphate aldolase | P9WQA3 | purified M. tuberculosis FBA, fluorescence read-out | inhibition, % at 1 µM | 2.3% of 360,000 active | AID 588726; in the data active means inhibition above about 27%
# Target sequence (P9WQA3 whole entry, looked up): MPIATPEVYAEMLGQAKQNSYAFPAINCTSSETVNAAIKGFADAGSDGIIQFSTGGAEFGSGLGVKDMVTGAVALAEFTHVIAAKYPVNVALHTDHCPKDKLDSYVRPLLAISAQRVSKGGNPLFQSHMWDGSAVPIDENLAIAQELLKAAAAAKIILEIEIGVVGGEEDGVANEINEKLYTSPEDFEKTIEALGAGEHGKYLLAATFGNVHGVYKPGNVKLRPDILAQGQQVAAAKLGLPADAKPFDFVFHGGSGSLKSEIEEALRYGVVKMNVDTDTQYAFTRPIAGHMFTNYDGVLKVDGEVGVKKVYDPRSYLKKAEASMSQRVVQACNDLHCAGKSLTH
# CCHFV vOTU inh – CCHFV vOTU protease inhibition; Pep-AMC fluorescence; inhibition, % at 11.5 µM; 0.55% of 370,000 active
# GDH-TPI counter – inhibits GDH-TPI coupling enzymes, artifact for Mtb FBA screen | GDH-TPI coupled enzyme counterscreen, NADH absorbance | inhibition, % at 4.8 µM | 1.2% of 360,000 active | AID 588335
# DUSP3 inh – DUSP3 (human) phosphatase inhibition; P51452; recombinant VHR phosphatase, pNPP absorbance; inhibition, % at 13.3 µM; 0.52% of 290,000 active; AID 1654; in the data active means inhibition above about 50%
# Target sequence (P51452 whole entry, looked up): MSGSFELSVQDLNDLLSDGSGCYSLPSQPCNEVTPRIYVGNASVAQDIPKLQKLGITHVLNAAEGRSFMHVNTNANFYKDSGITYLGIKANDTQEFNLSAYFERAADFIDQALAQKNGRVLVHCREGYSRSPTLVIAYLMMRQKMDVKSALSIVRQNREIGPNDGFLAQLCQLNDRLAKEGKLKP
# RecA splice inh – inhibitors of M. tuberculosis RecA intein splicing; cell-free RecA intein splicing, fluorescence; AID 2221; P9WHJ3; 0.75% of 290,000 active; inhibition, % (test concentration not listed); in the data active means inhibition above about 30%
# Hits are given with their value; . = inactive; / = no result given; + = active, no number. An excerpt weighted towards active compounds, which were near 4.7% of everything screened. Unless noted, no stated cut-off is given here; in the data, active means inhibition above about 30%; inactive means the rest.
SMILES,SARS 3CLpro inh,FBA Mtb inh,CCHFV vOTU inh,GDH-TPI counter,DUSP3 inh,RecA splice inh
O=[N+]([O-])c1ccc(O)c(C=Nc2cccc3ccccc23)c1,.,.,.,.,.,.
C#CCNC(=O)C[C@H]1C[C@@]2(C(=O)OC)C(=C[C@H](C(C)(C)C)O[C@@H]2C)N(Cc2ccccc2)C1=O,/,/,.,/,/,/
O=C(c1ccc(Cl)cc1)N1CCc2ccccc21,.,.,.,.,55.7,.
CN1CCN(C(=O)c2cc3c(c(-c4cccc(-c5cc6ccccc6o5)c4)n2)[C@H](CCO)N(S(=O)C(C)(C)C)C3)CC1 (stereo partly specified),/,.,.,/,/,/
Cc1[nH]c2ccccc2c1/C=N/NC(=O)C1CC1(c1ccccc1)c1ccccc1 (stereo unspecified),.,.,.,.,.,.
COc1ccc2c(C)c(CCC(=O)NCCCN3CCCC3=O)c(=O)oc2c1C,.,116,.,.,.,.
Cc1ccsc1/C=N/NC(=O)c1cc(-c2ccncc2)nc2ccccc12,.,.,.,43,.,.
Cc1cc2[nH]c(=O)c3ccccc3n2n1,.,.,.,.,.,.
COc1cc(/C=N/NC2=NS(=O)(=O)c3ccccc32)ccc1OC(C)=O,.,.,.,34.0,.,.
O=S(=O)(Nc1cccc2ncccc12)c1cccs1,.,.,/,.,.,.
Cc1cc(-c2csc3nc[nH]c(=S)c23)cc(C)c1C,.,.,.,40,.,.
CCOC(=O)Cn1nc(C)n(-c2ccccc2)c1=O,.,.,.,.,.,.
COc1ccccc1NC(=O)CN1CCN(C2c3ccccc3-c3ccccc32)CC1,.,.,.,.,51,.
COC(=O)[C@]1(Cc2ccccc2)N[C@H](c2ccc(-c3ccccc3)cc2)[C@@H]2C(=O)N(C)C(=O)[C@@H]21,/,.,.,.,/,.
COc1cc(/C=N/NC(=O)c2ccc(NS(=O)(=O)c3cccs3)cc2)cc(OC)c1O,/,.,.,38.5,/,/
COc1ccc(-c2ccc3c(n2)CCCN3S(=O)(=O)c2cccs2)cc1,/,/,.,/,/,/
CC(C)OCCCNC(=O)c1c(N)n(Cc2cccs2)c2nc3ccccc3nc12,.,34.4,.,.,.,.
CSc1ccc(S(=O)(=O)N2CCC(C(=O)NCC3CCCO3)CC2)cc1 (stereo unspecified),.,.,.,.,.,/
C[C@@H](C(=O)NCc1ccccc1)[C@@H]1C[C@@]1(C)[C@@H](NC(=O)OCc1ccccc1)c1ccccc1,.,.,.,.,.,.
Cc1cc(C)n(C(=O)c2cc3sccc3[nH]2)n1,.,.,.,33,.,.
Cc1cc(=O)c2ccccc2s1,.,.,.,32,.,.
CC(=O)Nc1cccc(-c2nc3ccc(NC(C)=O)cc3s2)c1,.,+,.,.,.,.
C[C@@H]1CN([C@@H](C)CO)C(=O)CCCn2nncc2CO[C@H]1CN(C)C(=O)Nc1cccc2ccccc12,/,29,.,.,/,/
COc1cc(/C=C2\COC/C(=C\c3ccc(O)c(OC)c3)C2=O)ccc1O,.,.,.,.,.,.
CCOC(=O)N1CCN(CC(=O)NC(=O)Nc2ccc3c(c2)OCCO3)CC1,/,.,.,.,/,/
SMILES,SARS 3CLpro inh,FBA Mtb inh,CCHFV vOTU inh,GDH-TPI counter,DUSP3 inh,RecA splice inh
COCCn1c(N)c(C(=O)NCC2CCCO2)c2nc3ccccc3nc21 (stereo unspecified),.,+,.,.,.,.
Cc1ccc(S(=O)(=O)NNc2ccccc2)c(C)c1,.,.,.,.,.,/
Cc1ccc(OC(=O)N(C)C[C@H]2OCc3cn(nn3)CCCC(=O)N([C@@H](C)CO)C[C@@H]2C)cc1,/,/,.,/,/,/
CCOC(=O)c1sc(-c2ccccc2)cc1NC(=O)CSc1nnnn1C,.,.,.,.,.,.
CNc1oc(-c2cccc3ccccc23)nc1C#N,.,+,.,.,.,.
O=C(CCCC1=NS(=O)(=O)c2ccccc2N1)Nc1ccccc1,.,.,.,.,.,.
O=C(N=C1SC2CS(=O)(=O)CC2N1CCc1ccc(F)cc1)C1CCCCC1 (stereo unspecified),.,.,.,.,.,.
COc1ccc(OC)c(CNC(=O)C2CCN(S(=O)(=O)N3CCCCC3)CC2)c1,.,.,.,.,51,.
CCCc1cc(=O)oc2cc(OCC(=O)Nc3ccc(S(N)(=O)=O)cc3)ccc12,.,.,.,.,57,.
Oc1ccc(/C=N/NC(=S)Nc2cccnc2)cc1O,.,.,.,33.7,.,.
COCCn1c(N)c(S(=O)(=O)c2cccs2)c2nc3ccccc3nc21,.,+,.,.,.,.
CCC(=O)Nc1cc2c(C)cc(=O)oc2cc1C,.,.,.,.,55.6,.
N#Cc1nc(-c2ccccc2)oc1NCC1CCCO1 (stereo unspecified),.,171.0,.,.,.,.
Cc1oc2cc3oc(=O)c(CC(=O)N[C@@H](C)C(=O)NC(Cc4ccc(Cl)cc4)C(=O)O)c(C)c3cc2c1C (stereo partly specified),.,.,.,.,.,.
CCOC(=O)C1=CCN(S(=O)(=O)c2cccc(Cl)c2)C1c1cccc(Br)c1 (stereo unspecified),/,/,.,/,/,/
COc1ccc(NS(=O)(=O)c2ccc3oc(=O)c4[nH]c(=O)c(=O)n(C)c4c3c2)cc1,.,.,.,34,.,.
S=C(NCCc1cccc(Cl)c1)NC1CCCCC1,.,.,.,.,.,.
COC(=O)C(C(=O)OC)=C(/C=C/N(C)C)N(C)C,.,.,.,38,.,.
O=S(=O)(Nc1ccc2ccccc2n1)c1ccccc1,.,.,.,.,.,.
Cc1noc(NS(=O)(=O)c2ccc(NC(=O)c3ccc(N(C)C)cc3)cc2)c1C,/,.,.,32,/,/
Cc1ccc(C(=O)NN=Cc2ccc3c(c2)OCO3)cc1,/,.,.,35,/,/
CC(=O)CC1c2ccccc2C=C(c2ccsc2)N1c1ccc(-c2cccs2)cc1 (stereo unspecified),/,/,.,/,/,/
COc1ccc(/C=C/c2c(-c3ccc(OC)cc3)sc3ccc(N4CCOCC4)cc23)cc1,.,.,/,.,.,.
COC(=O)c1ccc(NC2=C(Cl)C(=O)OC2OC(=O)c2ccccc2)cc1 (stereo unspecified),.,.,.,.,.,30
Oc1ccc(/C=N/n2c(-c3ccccc3)n[nH]c2=S)cc1Br,.,.,.,48,.,.
SMILES,SARS 3CLpro inh,FBA Mtb inh,CCHFV vOTU inh,GDH-TPI counter,DUSP3 inh,RecA splice inh
CC(C)CCNC(=O)c1cc2c(=O)n3ccccc3nc2s1,.,121,.,.,.,.
Nc1ccc(C(=O)Nc2ccc3nc(-c4cccnc4)[nH]c3c2)cc1,.,.,.,37,.,.
C[C@@]12CC[C@@H](C3=C(CCC3)C1)N2c1ccccc1,/,/,.,/,/,/
Cc1cc(C)c2nc(-c3ccccn3)cc(C(=O)Nc3cc(C)on3)c2c1,.,.,.,.,.,/
Cn1cc(/C=N/NC(=O)c2ccc(C#N)cc2F)c2ccccc21,.,.,.,.,.,.
Cc1cc(C)cc(NC(=O)c2cc(C)nc3ccccc23)c1,.,.,.,.,58.7,.
CC(C)CN(CC(C)C)C(=O)c1ccc2c(c1)NC(=O)C(C)(C)O2,/,/,.,/,/,/
CCn1c(SCc2ccc(C(C)(C)C)cc2)nnc1-c1ccc(C(C)(C)C)cc1,/,/,.,/,/,/
